# RE007 growth inh: qHTS Assay for Inhibitors of the HIV-1 protein Vpr; 0.21% of 360,000 active; S. pombe RE007 Vpr strain, BacTiter-Glo ATP luminescence, 24 h; Potency, µM (highest dose often 92.2 µM), for the others: at the highest dose activity change, negative = less growth, usual class: inhibitors; active = well fitted falling curve with a large enough effect; inconclusive = small, poorly fitted or top-dose-only effect; inactive = no such curve, though single readings can be large or run the other way; also: nearly all actives have a fitted effect of over 50% in size
#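 Fission yeast strain RE007, carrying one chromosomally integrated HIV-1 vpr copy, was seeded at OD 0.01 in PMG+AL medium with 23 nL pinned compound. After 24 h at 30 °C and 99% humidity, viability was read by BacTiter-Glo luminescence.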
# AMA1-RON2 inh: qHTS for Inhibitors of AMA1-RON; Towards Development of Antimalarial Drug Lead: Primary Screen | 0.2% of 360,000 active | Plasmodium falciparum AMA1 (3D7) - RON2 peptide interaction | Potency, µM (doses to about 58.2 µM), for the others: at the top dose activity change, negative = inhibition, usual class: inhibitors | AlphaScreen AMA1-biotinylated RON2 peptide binding;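 also: 0% = vehicle wells and -100% = peptide control; nearly all actives have a fitted effect of over 45% in size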
#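 AMA1 (3D7) with his tag at 25 nM final met compounds first, then biotinylated RON2 peptide at 25 nM; detection used donor plus acceptor beads, 10 µg/mL apiece, read by AlphaScreen after 30 min at room temperature.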
# Sm TGR inh: qHTS Assay for the Inhibitors of Schistosoma Mansoni Peroxiredoxins. Schistosoma mansoni thioredoxin glutathione reductase (TGR), Q962Y6. purified TGR, DTNB reduction, TNB absorbance 405 nm. Potency, µM (series often up to 114 µM), for the others: at the top dose activity change, negative = inhibition, usual class: inhibitors. 3% of 360,000 active. AID 485364, 2010; also: nearly all actives have a fitted effect of over 60% in size
#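 First, TGR (20 nM dispensed) and NADPH were mixed with compound. Second, a 15 min room-temperature incubation followed. Third, further NADPH and then DTNB were added to start the reaction. Finally, TNB absorbance was monitored kinetically.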
# TbPYK inhibitor: qHTS of Trypanosoma Brucei Inhibitors; pyruvate kinase (Trypanosoma brucei), Q57TT1; TbPYK enzyme, Kinase-Glo Plus ATP luminescence, 45 min; Potency, µM (titrated, usually from 76.8 µM), for the others: top-dose activity, negative = inhibition, usual class: inhibitors; 0.12% of 410,000 active; also: nearly all actives have a fitted effect of over 50% in size
#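 ADP (130 uM final) triggers the TbPYK reaction after compound addition; incubation is 45 min at room temperature. Kinase-Glo Plus is then added and luminescence imaged. Normalized data are fitted to concentration-effect curves.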
# LmPK inh: qHTS Assay for Inhibitors of Leishmania Mexicana Pyruvate Kinase (LmPK); Potency, µM (doses to about 57.5 µM), without a hit: at the top dose activity change, negative = inhibition, hits mostly inhibitors; AID 1721, 2009; 0.37% of 290,000 active; purified LmPK, Kinase-Glo ATP luminescence, 1 h
# Target sequence (Q27686 whole entry, looked up): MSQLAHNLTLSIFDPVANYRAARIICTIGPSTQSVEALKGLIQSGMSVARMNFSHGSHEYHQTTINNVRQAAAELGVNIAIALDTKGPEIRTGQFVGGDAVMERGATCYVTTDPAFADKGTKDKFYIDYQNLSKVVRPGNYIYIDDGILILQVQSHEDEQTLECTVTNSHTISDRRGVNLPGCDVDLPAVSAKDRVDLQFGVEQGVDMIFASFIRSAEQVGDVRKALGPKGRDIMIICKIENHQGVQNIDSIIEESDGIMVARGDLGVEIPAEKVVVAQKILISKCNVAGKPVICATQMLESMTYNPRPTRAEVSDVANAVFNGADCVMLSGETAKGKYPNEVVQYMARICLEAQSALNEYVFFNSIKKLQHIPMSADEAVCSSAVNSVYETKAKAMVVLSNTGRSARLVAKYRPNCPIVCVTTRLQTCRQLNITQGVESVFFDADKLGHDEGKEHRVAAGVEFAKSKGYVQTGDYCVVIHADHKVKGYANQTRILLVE
#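 Pyruvate kinase activity monitored as ATP production (luciferase luminescence). Conditions: 0.1 nM enzyme, 0.5 mM PEP, 0.1 mM ADP, 1 h, RT; normalized against uninhibited and no-enzyme wells.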
# Numbers without * were called inactive; ? = inconclusive; . = no result given; [ ] = remark or other dose. Shown are actives, neighbours in structure and some others; about 3.2% of the full set was active somewhere. Unless noted, calls follow the shape of the dose curve; as a rule, active = well fitted curve in the direction sought with a large enough effect; inconclusive = small, poorly fitted or top-dose-only effect, or another doubt; inactive = no such curve, though single readings can be large; an effect the other way counts as inactive or inconclusive. Unless noted, % is scaled to controls: 0 for no effect and ±100 for the full control effect; potency is read from the fitted curve at half-maximal effect.
SMILES,RE007 growth inh,AMA1-RON2 inh,Sm TGR inh,TbPYK inhibitor,LmPK inh
C=CCSc1nnc(-c2sc(-c3ccccc3)nc2C)n1C,-7%[3.69 µM],16%,-13%,.,-1%
O=C1N=c2ccccc2=C1c1sc(=S)n(NC(=O)c2cccc(O)c2)c1O,-9%,13%,-24%,-16%,-9%
CCC(=O)N1CCc2cc(Br)cc(S(=O)(=O)CCC(=O)N3CCN(c4ccccc4F)CC3)c21,.,.,-13%,1%,.
Cc1noc(C)c1S(=O)(=O)N1CCc2nc(COc3ccccc3)c3c(c2C1)CO[C@@H](C)C3,.,.,.,.,-7%[11.5 µM]
Cn1cc(Cl)c(-c2n[nH]c(=S)n2C2CCCCC2)n1,22%,129%,0%,7.1µM*,20µM*
c1ccc(SSc2ccccn2)nc1,45µM*,33%,.,?,.
COC(=O)c1cccc(NC(N)=S)c1,42%,11%,.,-6%,-1%
O=c1ccc2c(-c3ccccc3)c3ccc(O)cc3oc-2c1,6%,-22%,8.9µM*,8%,-5%
CCOc1cc(C(=O)NCc2ccc3c(c2)OCO3)cc(OCC)c1OCC,-3%,36%,35µM*,-1%,13%
C=Cc1ccc(Cn2c(C(=O)O)c(CNC3CCCCC3)c3ccc(OC)cc32)cc1,.,.,-6%,-10%,.
COc1ccc(S(=O)(=O)N2CCC(C(=O)N(C)Cc3ccc(C)o3)CC2)cc1OC,-11%,7%,40µM*,-3%,.
CC(C)CN(C(=O)c1ccc(N2CCCC2=O)cc1)c1c(N)n(Cc2ccccc2)c(=O)[nH]c1=O,3%,24%,40µM*,-3%,.
CNC(=O)C1CCC(Cn2c(=O)c3sccc3n(CC(=O)N3CCC(C)CC3)c2=O)CC1 (centres undefined),.,.,2%,-2%,.
CC(=O)c1cc(NC(=O)c2ccc(C)cc2)c(=O)oc1C,-17%,9%,40µM*,-29%,-19%
Cn1cccc1CC(=O)N/N=C/c1ccco1,11%,1%,40µM*,-2%,-11%
Cn1c(=O)c2c(-c3ccccc3)n3c(c2n(C)c1=O)C(c1ccc([N+](=O)[O-])cc1)Nc1ccccc1-3 (centres undefined),.,.,-9%,-12%,.
O=C1[C@H]2C(c3ccccc3)=NN(c3ccccc3)[C@H]2C(=O)N1c1ccccc1,-1%,114%,0%,7%,10%
Cc1cc(C)cc(NC(=O)C(=O)NCC(c2ccc3c(c2)OCO3)N2CCOCC2)c1 (centres undefined),.,.,-1%,2%,.
CC(O)(CS(=O)(=O)Cc1ccccc1)c1ccc(Cl)cc1 (centres undefined),6%,-3%,-2%,0%,-6%
CC(C)(C)c1nnc(NS(=O)(=O)c2ccccc2)s1,.,.,.,-10%,.
O=C(O)CCc1ccc(-c2ccccc2)n1CC(=O)O,-7%,-1%,35µM*,1%,0%
Cc1cc(N2CCCC2)ccc1NC(=O)COc1ccccc1,16%,-16%,18µM*,-12%,.
CCCc1ccc(/C=C2\C(=O)c3ccccc3C(O)=C2C(=O)OCC)cc1,.,.,8.9µM*,.,?
O=c1[nH]c2ccc(NC(=S)Nc3ccc(Cl)cc3)cc2[nH]1,-4%,-8%,-14%,-2%,-3%
O=C(C[n+]1ccccc1)N1c2ccccc2Sc2ccccc21,-24%,-7%,28µM*,-2%,6%
SMILES,RE007 growth inh,AMA1-RON2 inh,Sm TGR inh,TbPYK inhibitor,LmPK inh
O=c1c(C(c2ccccc2)c2c(O)nc3n(c2=O)CCS3)c(O)nc2n1CCS2,-9%,-5%,1.8µM*,-6%,6%
NC(=O)c1ccc(C(=O)Nc2ccc([As](=O)(O)O)cc2)cc1,.,.,45µM*,.,-3%
Cc1ccccc1Cn1cc(CCC(=O)NCc2cccc(Br)c2)c2ccccc21,.,.,-7%,5%,.
CN1CCc2c(sc3c2C(=O)NC(/C=C\c2ccccc2)N3)C1 (centres undefined),-6%,39%,10µM*,-19%,-2%
O=C(CSc1nc(-c2ccco2)nc2cc(=O)[nH]n12)Nc1ccccc1F,.,.,-29%,-12%,.
CN(C)C(=O)NC(Nc1cccc([N+](=O)[O-])c1)C(Cl)(Cl)Cl (centres undefined),1%,-8%,20µM*,-10%,0%
CCOc1cc(CNc2ccc(O)cc2)ccc1OCc1ccc(Cl)cc1Cl,0%,38%,?,-21%,-1%
O=C(NNc1cccc(Cl)n1)Nc1ccccc1,19%,-2%,-21%,-1%,3%
CCOC(=O)c1ccoc1CSCc1ccc(C(=O)OC)o1,-17%,13%,28µM*,-29%,7%
COc1ccc(-c2noc(-c3ccccc3NC(=O)c3cc(OC)c(OC)c(OC)c3)n2)cc1,.,.,0%,-2%,.
O=[N+]([O-])c1ccccc1C1Nc2cccc3cccc(c23)N1,-11%,-17%,0%,26%,4%
COc1ccc(C(NC(=O)c2ccco2)c2ccc(OC)c(OC)c2)cc1 (centres undefined),7%,-6%,0%,-11%,-6%
COc1ccc(N=C2SC(CC(=O)Nc3ccc(F)cc3)C(=O)N2Cc2ccco2)cc1 (centres undefined),-16%,12%,?,-6%,2%
Cc1ccc(C)c(NC(=O)Cn2c(=O)n(Cc3ccco3)c(=O)c3oc4ccccc4c32)c1,.,.,-11%,-1%,.
Clc1cccc(CSc2nnc(-c3ccccn3)n2Cc2ccco2)c1,4%,8%,40µM*,-4%,2%
CCN1CCN(Cc2cc(OC)c(OC)cc2[N+](=O)[O-])CC1,5%,-3%,32µM*,-1%,-2%
CCc1ccccc1Nc1nc2ccccc2n2cnnc12,.,.,13%,-9%,.
COc1ccc(OC)c(C[C@H](C)N)c1,.,.,.,0%[157 µM],.
CC(=O)c1cccc(S(=O)(=O)N2CCn3cccc3C2C)c1 (centres undefined),1%,-12%,32µM*,0%,.
Cc1cc(C)cc(NC(=O)C2CCCN(c3cnccn3)C2)c1 (centres undefined),.,.,3%,-3%,.
CC(C)CC(=O)NCC1(N(C)C)CCCCC1,.,.,-5%,-6%,.
COc1ccc(C(=O)c2nc3ccccc3n2C(C)C)cc1,0%,-1%,32µM*,4%,1%
CC1CN(C2CCN(S(=O)(=O)c3ccc(F)cc3)CC2)CC(C)O1 (centres undefined),25%,-10%,40µM*,-11%,-3%

# Assay outcomes deposited in PubChem by National Center for Advancing Translational Sciences (NCATS).
